Screening results as filed in PubChem BioAssay.
NCOA1 inh: SRC1 coactivator transcriptional activity inhibitors, primary screen, cell-based, luminescence. Nuclear receptor coactivator 1 (Homo sapiens), Q15788. HEK293 GAL4-SRC1 luciferase reporter. inhibition, % at 3.6 µM. actives 0.12% (n = 360,000). AID 588354, 2011;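 active means inhibition above the campaign mean plus 3 SD, with each screening campaign given its own cutoff, cut at about 60% in these data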;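 further: 0% = DMSO treated cells and 100% = gossypol at 36 µM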
SRC3 inh: SRC3 coactivator transcriptional activity inhibitors, primary screen, cell-based, luminescence; Nuclear receptor coactivator 3 (Homo sapiens), Q9Y6Q9; HEK293 GAL4-SRC3 luciferase reporter; inhibition, % at 3.6 µM; actives 0.17% (n = 360,000);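 active means inhibition above a per-campaign cutoff, the mean of all compounds plus 3 SD, cut at about 60% in these data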;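 further: 0% = DMSO-treated cells and 100% = gossypol-treated cells at 36 µM; higher means less SRC3-driven luciferase light from the GAL4 reporter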
Gli-Sufu antag: Gli-Sufu pathway antagonists, primary screen, luciferase luminescence, Sufu-KO-LIGHT cells, uHTS; Sufu-KO-LIGHT fibroblasts, Gli luciferase reporter luminescence; inhibition, % at 5 µM; actives 0.74% (n = 340,000);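 active means inhibition above about 55%, limit read from the data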;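 further: 0% = DMSO-treated cells and 100% = wells with medium but no cells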
NR2F2 inh: NR2F2 transcriptional activity inhibitors, primary screen, cell-based, luciferase reporter, HEK293T, luminescence; HEK293T NGFI-A luciferase reporter; inhibition, % at 8.6 µM; actives 0.7% (n = 370,000);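 active means inhibition above a per-plate cutoff, mean inhibition of test wells between control levels plus 3 SD, cut at about 38% in these data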;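 further: cells cotransfected with COUP-TFII expression vector driving the NGFI-A reporter; 0% = median of COUP-TF2 test wells and 100% = reporter-only cells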
SRC2 inh: inhibition of GAL4-SRC2 driven luciferase reporter, primary screen, SRC2 inhibitor project, cell-based, luminescence | Nuclear receptor coactivator 2 (Homo sapiens), Q15596 | HEK293 GAL4-SRC2 luciferase reporter | inhibition, % at 9 µM | actives 0.17% (n = 370,000);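 active means inhibition above the mean inhibition of all tested compounds plus 3 SD, set per campaign, cut at about 52% in these data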;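 further: 0% = DMSO treated cells and 100% = cells given Gossypol at 36 µM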
LRH-1 inv ag: LRH-1 (NR5A2) inverse agonists, primary screen, cell-based, luminescence, HEK293T, StAR-luciferase reporter | Nuclear receptor subfamily 5 group A member 2 (Homo sapiens), O00482 | LRH-1 transfected, 24 h | inhibition, % at 3.6 µM | actives 0.13% (n = 360,000) | AID 602396, 2012;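 active means inhibition above the mean inhibition of all tested compounds plus 3 SD, cut at about 73% in these data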;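 further: 0% = DMSO wells and 100% = reporter-only cells lacking LRH-1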
Active calls of the source: *; · = not tested or not shown. Most compounds without a hit are left out; they make up all but 1.3% or so of the library.

SMILES	NCOA1 inh	SRC3 inh	Gli-Sufu antag	NR2F2 inh	SRC2 inh	LRH-1 inv ag
O=C(CCl)N(c1ccccc1)c1c[nH]c2ccccc12	-29	12	0	8	41	56
O=C(O)c1ccc(O)c(O)c1	-4	19	3	-8	14	-21
O=S(=O)(c1ccc(NC(=S)NCc2cccnc2)cc1)N1CCCCC1	67*	46	13	18	48	73*
Cc1cc(C(=O)CN2C(=O)NC(C)(c3ccccc3)C2=O)c(C)n1CC1CCCO1 (stereo unspecified)	1	0	-4	·	·	1
COc1ccc2cc3cc(C(=O)N4CCCCCC4)oc3nc2c1	-115	-86	-18	·	·	-118
CN(CCCS(=O)(=O)[O-])c1ccc(/C=C/c2ccc3ccccc3[n+]2C)cc1	-8	13	5	6	-1	-3
CCC(=O)Nc1cc2nn(-c3ccc(OC)cc3)nc2cc1C	-103	-105	-53	-52	-65	-77
COc1ccc(-c2c(C)nc3c(-c4ccc(F)cc4)cnn3c2N)cc1	-54	-61	-9	-42	-31	-31
COc1ccc(Br)cc1C(=O)Nc1cccc(-c2nnc(-c3ccco3)o2)c1	1	18	71*	-25	2	0
O=C(CCCN1C(=O)/C(=C/c2ccccc2Cl)SC1=S)NNC(=O)c1ccc(Cl)cc1	19	12	17	15	58*	6
COC(=O)c1sccc1OCc1cccc(OC)c1	-72	3	0	7	-5	1
COc1cc(/C=N/NC(=O)c2ccc(COc3cc(C)ccc3C(C)C)cc2)cc(OC)c1O	-13	-13	21	37	62*	-36
O=[N+]([O-])c1ccc(O)c(/C=N/Nc2ncnc3c2cnn3-c2ccccc2)c1	0	14	58*	-15	-35	2
CN(Cc1cnc2nc(N)nc(N)c2n1)c1ccc(C(=O)NC(CCC(=O)O)C(=O)O)cc1 (stereo unspecified)	78*	83*	6	-6	4	79*
COC(=O)C1CN(Cc2ccccc2)CCS(=O)(=O)N1Cc1cn(Cc2ccccc2)nn1 (stereo unspecified)	·	·	·	-6	-14	·
CN(C)c1ccc(/C=C/c2ccc3ccccc3[n+]2C)cc1	63*	70*	87*	72*	10	97*
COc1ccc2[nH]c3c(c2c1)CCNC3=O	53	65*	-6	16	31	36
Cc1ccc(NC(=O)c2ccc(CS(=O)(=O)Cc3ccccc3C)o2)cc1C	·	·	·	2	11	·
Cc1ccc(C(C)C)c(OCc2ccc(C(=O)N/N=C/c3cccc(O)c3O)cc2)c1	50	65*	93*	15	73*	3
CCOC(=O)CCSc1nc(C(C)(C)C)cc(C(F)(F)F)c1C#N	11	17	-5	-17	70*	1
Cc1ccc(S(=O)(=O)Nc2ccc3nc(C)sc3c2)cc1	16	16	-4	·	·	20
CCc1cc(-c2cnnn2Cc2ccc3ccccc3c2)ccc1-c1cn(CC(C)C)nn1	-7	-32	·	-18	20	-6
C#CC(=O)N(c1cc(OC)ccc1OC)C(C(=O)NC1CCCC1)c1cccs1 (stereo unspecified)	-5	43	86*	·	·	25
CC(=O)[C@]1(O)Cc2c(O)c3c(c(O)c2[C@@H](O[C@H]2C[C@H](N)[C@H](O)[C@H](C)O2)C1)C(=O)c1ccccc1C3=O	·	·	81*	·	·	·
COc1ccc(N2CCc3c(C)nc4c(OC)cc(OC)cc4c32)c(OC)c1	10	31	31	-9	-15	18
CC(=O)NC(c1ccc(Cl)cc1Cl)c1ccc2cccnc2c1O (stereo unspecified)	40	23	87*	-9	23	88*
O=C(C(=O)N1CCC(CNS(=O)(=O)c2ccccc2OC(F)(F)F)CC1)c1cccs1	·	·	·	-16	21	·
CC(=NNC(=S)N1CCN(c2ccccn2)CC1)c1nccs1	-14	-18	89*	·	·	53
